Hits are enriched below; roughly 3.5% of the tested compounds scored in any of these assays.
Rv3671c inh = Rv3671c serine protease inhibitors, primary screen, biochemical, fluorescence polarization, M. tuberculosis H37Rv; P9WHR9; inhibition, % at 5.96 µM; 0.048% of 320,000 active; in the data active means inhibition above about 38%;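 further: extracellular domain of Rv3671c used as enzyme; 0% = enzyme with DMSO and 100% = no enzyme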
Mtb UGM inh = M. tuberculosis UGM enzyme inhibitors, primary screen, biochemical, fluorescence polarization, single point; inhibition, % at 10 µM; AID 504406, 2011; purified UGM, fluorescence polarization probe displacement; 0.06% of 320,000 active; in the data active means inhibition above about 10%, passing the limit was not always enough; inconclusive means no clear call, values can overlap the other calls
Target sequence (P9WIQ1 whole entry, looked up): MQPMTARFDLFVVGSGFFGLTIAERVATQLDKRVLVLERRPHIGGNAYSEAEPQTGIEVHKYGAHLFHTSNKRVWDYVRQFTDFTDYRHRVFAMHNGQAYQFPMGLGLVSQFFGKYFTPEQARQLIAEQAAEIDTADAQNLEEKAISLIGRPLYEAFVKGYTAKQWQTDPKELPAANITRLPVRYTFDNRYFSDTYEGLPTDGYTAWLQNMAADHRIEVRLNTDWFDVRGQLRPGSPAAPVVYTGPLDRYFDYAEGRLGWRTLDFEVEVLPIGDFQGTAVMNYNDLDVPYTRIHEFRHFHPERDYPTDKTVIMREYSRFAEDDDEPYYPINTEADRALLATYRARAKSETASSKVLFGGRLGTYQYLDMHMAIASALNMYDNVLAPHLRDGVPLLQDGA
Mtb bLac sens = beta-lactam sensitization of Mtb H37Rv, H37Rv | M. tuberculosis H37Rv growth with meropenem, percent inhibition | inhibition, % at 25 µM | 0.27% of 330,000 active | AID 434955, 2010; call rule not given here;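 further: growth measured after seven days incubation then overnight dye step; 0% = bacteria only wells and 100% = bacteria with antibiotic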
FBA Mtb inh = Mtb FBA enzyme inhibitors, primary screen, biochemical, fluorescence, strain H37Rv; Fructose-bisphosphate aldolase (Mycobacterium tuberculosis (strain ATCC 25618 / H37Rv)), …; purified M. tuberculosis FBA, fluorescence read-out; inhibition, % at 1 µM; 2.3% of 360,000 active; AID 588726, 2011;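 further: 0% = vehicle and 100% = reference inhibitor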
GDH-TPI counter-1 = GDH-TPI coupling enzyme inhibitors, primary screen, artefact control for M. tuberculosis FBA inhibitor project, biochemical, absorbance, full deck; GDH-TPI coupled enzyme counterscreen, NADH absorbance; inhibition, % at 4.8 µM; 1.2% of 360,000 active; in the data active means inhibition above about 30%;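 further: 0% = DMSO wells and 100% = wells lacking the enzyme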
Mtb FBA inh conf = M. tuberculosis aldolase blockers, biochemical, fluorescence, strain H37Rv, confirmation; shares compounds with FBA Mtb inh; purified M. tuberculosis FBA, fluorescence read-out; inhibition, % at 1 µM; 78% of 5,600 active; AID 651616, 2012;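 further: 0% = vehicle wells and 100% = reference inhibitor wells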
GDH-TPI counter-2 = GDH-TPI coupling enzyme inhibitors, artefact control for M. tuberculosis FBA inhibitor project, biochemical, fluorescence, high throughput | shares compounds with FBA Mtb inh | GDH-TPI coupled enzyme counterscreen | inhibition, % at 1 µM | 81% of 5,600 active; in the data active means inhibition above about 10%
GDH-TPI dose = GDH-TPI coupling enzyme inhibitors, dose response, artefact control for M. tuberculosis FBA inhibitor project, biochemical, fluorescence, IC50; GDH-TPI coupled enzyme assay, artifact counterscreen; 79% of 170 active; AID 652145, 2013; IC50, µM; shares compounds with FBA Mtb inh; call rule not given here
The depositor's hits bear a star; ? = inconclusive; . = no result given; + = active, no number. Unless noted, no stated cut-off is given here; in the data, active means inhibition above about 27%; inactive means the rest.

SMILES	Rv3671c inh	Mtb UGM inh	Mtb bLac sens	FBA Mtb inh	GDH-TPI counter-1	Mtb FBA inh conf	GDH-TPI counter-2	others
CCOCCCN1C(=O)CN(C2CCC(C)CC2)C(=O)C1c1ccc(C)cc1 (stereo not given)	-2.0	-1.0	5.4	-0.9	13.4	.	.
COc1ccc(NC(=O)C(c2ccccc2)N2CCN(c3ccccn3)CC2)cc1Cl (stereo not given)	0.3	-1.1	6.9	1.1	2.3	.	.
O=C(COC(=O)c1ccco1)NC1CCCC1	2.8	0.9	-3.6	-2.3	-1.8	.	.
COc1cc(OC)cc(-c2c(-c3ccc(F)cc3)c3cc(-c4ccc(OC)nc4)ccc3n2C)c1	-4.0	0.0	-10.9	5.3	4.5	.	.
O=C(Nc1cccc2ccccc12)N1CCc2ccccc2C1	-12.8	-1.3	4.6	42.9*	6.8	14.4	-2.6	GDH-TPI dose=>10
Cc1cc(-c2ccc(Cl)cc2)n2nc(N)nc2n1	0.9	-1.7	4.0	59.2*	14.5	17.4	7.3	GDH-TPI dose=2.56*
O=C1Nc2ccc(S(=O)(=O)NCC3CCCO3)c3cccc1c23 (stereo not given)	-7.3	-0.1	-5.7	49.6*	3.2	46.6*	30.5*
CCOC(=O)c1ccccc1NC(=O)COC(=O)CN1C(=O)NC2(CCCC2)C1=O	3.5	-0.2	?	-0.4	2.4	.	.
CC(=O)C(C)Oc1ccc2c3c(c(=O)oc2c1)CCCC3 (stereo not given)	-8.3	-0.5	3.8	39.8*	6.2	+	145.7*
COc1ccc2oc(=O)c(-c3nc(C)cs3)cc2c1	2.7	-3.5	?	35.1*	12.7	110.7*	78.2*
COc1ccc(C2CC(=O)C3=C(C2)Nc2ncnn2C3c2ccccc2)cc1 (stereo not given)	12.4	0.8	-6.4	5.0	6.8	.	.
Cc1ccc2oc(=O)c3cc(C(=O)N4CCN(C)CC4)sc3c2c1	6.6	1.1	-3.9	7.4	15.0	.	.
C[C@H](CO)N1C[C@H](C)[C@@H](CN(C)Cc2ccccn2)Oc2ncc(Br)cc2C1=O	.	.	.	-1.6	6.2	.	.
CN(C)c1ccc(-c2ccnc3c2CC(C)(C(=O)NCC2CC2)O3)cc1 (stereo not given)	.	.	.	35.1*	24.8	+	164.3*
O=C(NC1CC1)C1=C[C@@H](c2csc3ccccc23)C[C@@H](OCc2ccc(CO)cc2)O1	-6.2	1.8	-2.7	3.6	6.5	.	.
CCN(CC)S(=O)(=O)c1ccc2c3c(cccc13)C(=O)N2	-1.3	-1.0	7.2	6.3	16.0	.	.
CC(C)(C)N(Cc1ccccc1)C(=O)COC(=O)c1ccc2ccccc2n1	-3.9	0.2	37.8	3.0	2.6	.	.
CC(=O)Nc1cccc(-c2nc3ccccc3o2)c1	-2.0	1.9	1.4	7.3	-6.5	.	.
COc1ccc(OC)c(S(=O)(=O)Nc2ccc3c(c2)n(C)c(=O)n3C)c1	-1.8	1.1	-2.5	62.2*	1.5	140.3*	93.3*
CCc1ccccc1N(CC(=O)NCc1ccco1)C(=O)CCC(=O)Nc1nccs1	12.6	1.4	-5.2	-5.7	-5.3	.	.
CCN1C(=O)CSc2ccc(C(=O)NCc3ccccc3OC)cc21	-5.3	0.5	-1.4	2.2	9.6	.	.
Cc1ccc2c(c1)C1CC(C)(O2)N(c2cccc(C(=O)NC3CCN(Cc4ccccc4)CC3)c2)C(=O)N1 (stereo not given)	7.6	3.5	2.6	1.6	2.2	.	.
CCc1cc(=O)oc2cc(C)cc(OCC(=O)NCCN3CCOCC3)c12	2.0	-1.9	7.3	60.7*	10.3	51.6*	65.9*
O=C1c2ccccc2NC(c2cccc(F)c2)N1Cc1ccccc1 (stereo not given)	3.7	0.8	6.6	57.9*	6.4	97.0*	81.3*
Cc1ccc(-c2nn(-c3ccccc3)cc2C(=O)O)o1	7.7	-0.8	3.0	.	.	.	.
SMILES	Rv3671c inh	Mtb UGM inh	Mtb bLac sens	FBA Mtb inh	GDH-TPI counter-1	Mtb FBA inh conf	GDH-TPI counter-2	others
COCCCn1c(=N)c(C(=O)NCc2ccc3c(c2)OCO3)cc2c(=O)n3ccccc3nc21	0.3	0.6	-4.3	6.6	0.6	.	.
COc1cc(/C=C2\CC/C(=C\c3cc(OC)c(OC)c(OC)c3)C2=O)cc(OC)c1OC	-18.6	-0.2	84.2	-5.7	13.6	.	.
CC(=O)NCCNC(=O)C1Cc2c(-c3ccc4c(c3)OCO4)ccnc2O1 (stereo not given)	.	.	.	64.8*	-8.9	18.6	-2.8	GDH-TPI dose=2.91*
CN(C)c1ccc(CNC(=O)C2(C)Cc3c(-c4ccc(N(C)C)cc4)ccnc3O2)cc1 (stereo not given)	.	.	.	46.2*	30.1	57.6*	49.8*
Cc1cnc(N=Nc2ccccc2)[nH]1	.	.	.	-8.6	26.4	.	.
CN1C(=S)SC(N(O)C(=O)Nc2cccc3ccccc23)C1(C)C (stereo not given)	-0.4	2.8	-2.4	44.3*	-4.5	34.8*	24.5*
COc1ccc(C2Nc3ccccc3C(=O)N2c2ccccc2)cc1COc1ccccn1 (stereo not given)	-5.0	0.0	-1.5	90.4*	-5.0	89.7*	75.1*
Cc1c(C(=O)N2CCC3(CC2)OCCO3)sc2ncnc(N(C)c3ccccc3)c12	5.1	0.4	17.0	1.3	20.4	.	.
Cc1ccc(-c2nn(-c3ccccc3)cc2/C=C/C(=O)O)o1	-9.9	1.5	65.9	39.2*	16.3	-1.8	-3.3
Cc1cccc(CNC(=O)c2ccc3c(c2)N(C)CCS3)c1	0.0	-0.9	-11.4	55.8*	7.2	34.1*	37.9*
CCOC(=O)Cc1csc(/N=C/c2c(O)n(-c3ccc(C)cc3C)c(=O)c3ccccc23)n1	-5.1	-0.5	-0.8	52.9*	13.6	59.5*	41.8*
CC(=O)OCC1OC(c2ccccc2)C(OC(C)=O)C(OC(C)=O)C1OC(C)=O (stereo not given)	-18.0	0.3	-11.4	-0.5	-4.0	.	.
O=C(Nc1ccc2c(c1)OCCO2)c1cccs1	-8.2	3.8	-0.4	38.1*	12.6	12.2	9.7	GDH-TPI dose=>10
Cc1ccc(C2N=C(N)Nc3nc4ccccc4n32)cc1 (stereo not given)	4.8	3.6	-2.8	1.8	-1.3	.	.
COC(=O)c1c(S(N)(=O)=O)c2ccccc2n1C	-6.4	-1.4	1.3	32.8*	-2.5	+	+
Fc1ccc(C2CC(c3ccco3)=NN2c2ccccc2)cc1 (stereo not given)	0.3	-0.7	-3.4	60.0*	7.7	+	+
Cc1cccn2c(=O)cc(COC(=O)C(C)Oc3ccccc3)nc12 (stereo not given)	-3.8	0.5	28.1	3.9	4.1	.	.
CC(=O)N1CCc2cc(S(=O)(=O)CCC(=O)NCc3ccc(F)cc3)ccc21	-9.1	-0.8	3.9	0.6	6.8	.	.
CCC1(C)Cc2ccccc2-c2nc3n(c(=O)c21)CCCCC3 (stereo not given)	2.3	.	28.1	-0.9	-3.1	.	.

Screening results (PubChem)
